Source: PubChem BioAssay
Pf growth 48h – P. falciparum growth inhibition at 48 hours (one generation). P. falciparum luciferase growth in erythrocytes, 48 h. Potency, µM (top dose mostly 28.7 µM), for inactives: at the highest dose activity change, negative = inhibition, most hits filed as inhibitors. 310,000 compounds, 5.9% hits; note: potency is the fitted concentration of half-maximal effect; % is set by controls: 0 for no effect and ±100 for the full control effect
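A one-generation exposure of luciferase-tagged malaria parasites in RPMI 1640/Albumax erythrocyte culture, 37 C and 5% CO2. Inhibition is inferred from decreased luminescence after adding detection reagent.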
NS1 inh – blocks influenza NS1 protein function | Potency, µM (doses to about 46.1 µM), for the others: at the highest dose activity, positive = more growth | 270,000 compounds, 0.4% hits; calls by dose curve; note: potency is the fitted concentration of half-maximal effect; actives are rising curves; nearly all actives have a fitted effect of over 50% in size
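Growth recovery, yeast-based: influenza A NS1 expressed in S. cerevisiae causes slow growth, and suppressors are detected by OD600. The parent strain without NS1 is used as positive control.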
Pf growth 96h – P. falciparum growth inhibition at 96 hours. 320,000 compounds, 6.9% hits. Potency, µM (titrated, usually from 28.7 µM), for inactives: at the highest dose activity change, negative = inhibition, hits mostly inhibitors. P. falciparum luciferase reporter growth, 96 h; note: potency is the fitted concentration of half-maximal effect; % is set by controls: 0 for no effect and ±100 for the full control effect
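Compounds incubated with erythrocytes infected by luciferase-expressing P. falciparum (2% hematocrit, 0.05% parasitemia final) for 96 hours, 37 C in 5% CO2. Growth inhibition scored as decreased luciferase luminescence.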
Cycloheximide cs – counter-screen for Shiga toxin inhibitors: cycloheximide protein synthesis inhibition; cell reporter, cycloheximide protein synthesis inhibition counterscreen; max response, %; 300,000 compounds, 12% hits; AID 2314; in the data active = max response mostly above about 13%, no sharp cut-off; inactive = mostly below about 14%; note: read at 38.3 µM for the half of the compounds with a filed dose; 0% is about no effect
Giardia FBPA inh – blocks Giardia fructose-bisphosphate aldolase activity; A8B2U2; purified Giardia FBPA; Potency, µM (top dose mostly 59.6 µM), for the others: at the top dose activity, negative = inhibition, most hits filed as inhibitors; 290,000 compounds, 0.71% hits; note: potency is the fitted concentration of half-maximal effect; % is set by controls: 0 for no effect and ±100 for the full control effect; nearly all actives have a fitted effect of over 55% in size
Target sequence (A8B2U2 whole entry, looked up): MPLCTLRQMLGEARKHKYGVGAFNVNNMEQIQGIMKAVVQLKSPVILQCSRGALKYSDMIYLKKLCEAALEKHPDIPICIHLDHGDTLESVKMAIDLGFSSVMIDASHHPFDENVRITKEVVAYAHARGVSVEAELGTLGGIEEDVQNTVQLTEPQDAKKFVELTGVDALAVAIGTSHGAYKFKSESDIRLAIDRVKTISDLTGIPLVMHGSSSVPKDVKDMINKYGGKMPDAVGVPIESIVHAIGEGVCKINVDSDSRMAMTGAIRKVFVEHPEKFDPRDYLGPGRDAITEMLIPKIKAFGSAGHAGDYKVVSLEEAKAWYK
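40 nM FBPA preincubated 10 min at RT with compound (up to 57.5 uM final), then substrate plus GAPDH/TPI/NAD/arsenate coupling and diaphorase/resazurin added. Fluorescence read after 20 min at RT, 525/598 nm.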
Shiga toxin inh – Shiga toxin inhibition | Vero cells, Shiga toxin protein synthesis inhibition reporter | inhibition, % at 38.7 µM | 290,000 compounds, 9.2% hits | AID 2315; in the data active = inhibition mostly above about 28%, no sharp cut-off; inactive = mostly below about 43%; note: 0% is about no effect
* marks the source's active call; other numbers are inactive results. Most compounds without a hit are left out; they make up all but 21% or so of the library. Unless noted, calls come from the whole dose curve; as a rule, active = well fitted curve in the direction sought with a large enough effect; inconclusive = small, poorly fitted or top-dose-only effect, or another doubt; inactive = no such curve, though single readings can be large; an effect the other way counts as inactive or inconclusive.

Results for CSc1ccccc1COC(=O)Nc1ccccc1C ?
Pf growth 48h: inconclusive; Pf growth 96h: -27%; Cycloheximide cs: 29*; Giardia FBPA inh: 1%; Shiga toxin inh: 36

How did CCCN(CCC)C(=O)C1CCCN1S(=O)(=O)c1cccc2nsnc12 (stereo not given) do in these assays?
Pf growth 48h: 5%; NS1 inh: 2%; Pf growth 96h: inconclusive; Cycloheximide cs: 0; Giardia FBPA inh: -1%; Shiga toxin inh: -10

Results for O=C(c1cnn(C(=O)COc2ccccc2F)c1)c1cc(F)ccc1O ?
Pf growth 48h: inconclusive; NS1 inh: -4%; Pf growth 96h: -13%; Cycloheximide cs: -2; Giardia FBPA inh: 0%; Shiga toxin inh: 25

What do the screens show for `COC(=O)c1cc2c(s1)-c1ccccc1CC2`?
Pf growth 48h: 47%; NS1 inh: 0%; Pf growth 96h: 13%; Cycloheximide cs: 62*; Giardia FBPA inh: 0%; Shiga toxin inh: active

How did O=C(N=C1SC2CS(=O)(=O)CC2N1c1cc(Cl)ccc1Cl)C1CCCO1 (stereo not given) do in these assays?
Pf growth 48h: 50%; NS1 inh: -10%; Pf growth 96h: 50%; Cycloheximide cs: 7; Giardia FBPA inh: 3%; Shiga toxin inh: 10

How did CCOc1ccc(OCCn2c(S(=O)(=O)O)nc3c(N)ncnc32)cc1 do in these assays?
Pf growth 48h: 17%; NS1 inh: 5%; Pf growth 96h: 45%; Cycloheximide cs: -2; Giardia FBPA inh: -8%; Shiga toxin inh: -6

How did COc1ccc(-c2cnc3ccccc3n2)cc1NC(=O)CNC(=O)c1ccccc1 do in these assays?
Pf growth 48h: 11%; NS1 inh: -3%; Pf growth 96h: inconclusive; Cycloheximide cs: 36*; Giardia FBPA inh: 6%; Shiga toxin inh: 36

How did CNC(=S)N=Nc1c(O)[nH]c2ccc(C(C)C)cc12 do in these assays?
Pf growth 48h: inconclusive; NS1 inh: 7%; Pf growth 96h: 6.6µM*; Cycloheximide cs: -3; Giardia FBPA inh: 1%; Shiga toxin inh: -3

What do the screens show for `CCC/C=N/NC(=O)c1[nH]c2c([N+](=O)[O-])cccc2c1C`?
Pf growth 48h: inconclusive; NS1 inh: inconclusive; Pf growth 96h: inconclusive; Cycloheximide cs: -5; Giardia FBPA inh: -1%; Shiga toxin inh: -7

What do the screens show for `CC(C)(C)NC(=O)C(OC(=O)c1cccs1)c1ccccc1` (stereo not given)?
Pf growth 48h: 0%; NS1 inh: 1%; Pf growth 96h: -26%; Cycloheximide cs: 22*; Giardia FBPA inh: 4%; Shiga toxin inh: 2

How did NC[C@@H]1O[C@@H](O[C@H]2[C@H](O)[C@@H](O[C@@H]3O[C@@H](CO)[C@H](O)[C@@H](N)[C@@H]3O)[C@H](N)C[C@@H]2N)[C@@H](O)[C@H](O)[C@H]1O do in these assays?
Cycloheximide cs: -4; Giardia FBPA inh: 3%; Shiga toxin inh: -3

How did CC(=O)Nc1cccc(NC(=O)Nc2cccc3ccccc23)c1 do in these assays?
Pf growth 48h: 11%; NS1 inh: -8%; Pf growth 96h: 121%; Cycloheximide cs: 10; Shiga toxin inh: -24

What do the screens show for `CCOc1ccccc1-c1nnc2n1N=C(c1c(OC)cccc1OC)CS2`?
Cycloheximide cs: 6; Giardia FBPA inh: 8%; Shiga toxin inh: 20

Results for CCN(CC)c1ccc2cc(C(C)=O)c(=O)oc2c1 ?
Pf growth 48h: 55%; NS1 inh: -78%; Pf growth 96h: 57%; Cycloheximide cs: 23; Giardia FBPA inh: -1%; Shiga toxin inh: 80*

Results for Cc1sc(NC(=O)c2ccco2)c(CN2CCC(C)CC2)c1C ?
NS1 inh: -10%; Pf growth 96h: inconclusive; Cycloheximide cs: 10; Giardia FBPA inh: 6%; Shiga toxin inh: 0

What do the screens show for `O=C(NC1CCC(O)CC1)c1ccc(-c2ccc([N+](=O)[O-])cc2)o1` (stereo not given)?
Pf growth 48h: 20%; NS1 inh: 12%; Pf growth 96h: 16%; Cycloheximide cs: 17*; Giardia FBPA inh: -3%; Shiga toxin inh: 37

Results for O/N=C/c1cn(-c2ccccc2)nc1-c1ccc2c(c1)OCCO2 ?
Pf growth 48h: inconclusive; NS1 inh: -32%; Pf growth 96h: 56%; Cycloheximide cs: 19; Giardia FBPA inh: 3%; Shiga toxin inh: 30

Results for CN(C)S(=O)(=O)c1ccc(NC(=O)N2CCN(c3ccccc3Cl)CC2)cc1 ?
Pf growth 48h: 13µM*; NS1 inh: 6%; Pf growth 96h: inconclusive; Cycloheximide cs: -3; Giardia FBPA inh: -7%; Shiga toxin inh: 15
